Laboratory results as given in PubChem BioAssay (Tox21).
Inconclusive results are not listed. Activity calls are given as the source filed them. Calls follow the shape of the dose curve; as a rule, active = well fitted curve in the direction sought with a large enough effect in the repeat runs; inconclusive = weak or mixed curves; inactive = no such curve, though single readings can be large; an effect the other way counts as inactive or inconclusive.

Experiments:
[1] = qHTS RealTime-Glo MT Cell Viability Assay in HepG2 cells - 8 hour (AID 1224873); also: nearly all actives have a fitted effect of over 55% in size
In short: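 HepG2 cells mixed with RealTime-Glo MT reagents (NanoLuc plus cell-permeant prosubstrate) were seeded at 600 cells/well, incubated 5 h at 37 C/5% CO2, then pinned with compounds in DMSO; nonlytic luminescence tracked viability during 40 h treatment.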

[2] = A CellTox Green Cytotoxicity Assay to monitor cytotoxicity in HEK293 cells - 24 hour (AID 1224875); also: series mostly up to about 77 µM; nearly all actives have a fitted effect of over 45% in size
In short: (§1)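 Nonlytic real-time cytotoxicity: HEK293 + CellTox Green reagent plated, 5 h preincubation, pintool compound addition (23 nL in DMSO), 37 C for 40 h, fluorescence measured at successive time points.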

[3] = A CellTox Green Cytotoxicity Assay to monitor cytotoxicity in HepG2 cells - 16 hour (AID 1224876); also: nearly all actives have a fitted effect of over 45% in size
In short: (§2)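 Read-out is fluorescence of a cyanine dye excluded from live cells that stains DNA of dead HepG2 cells, with signal proportional to cytotoxicity. Plates were read at 0, 8, 16, 24, 32 and 40 h after compound addition.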

[4] = qHTS RealTime-Glo MT Cell Viability Assay in HepG2 cells - 32 hour (AID 1224877); also: nearly all actives have a fitted effect of over 55% in size
In short: (§3)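 HepG2 cells (600/well) were dispensed with RealTime-Glo reagents, incubated 5 h at 37 °C, then treated with compounds in DMSO for up to 40 h. Nonlytic NanoLuc luminescence reflecting viable cells was read at each stated time point.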

[5] = A CellTox Green Cytotoxicity Assay to monitor cytotoxicity in HepG2 cells - 24 hour (AID 1224878); also: nearly all actives have a fitted effect of over 45% in size
In short: as §2

[6] = qHTS RealTime-Glo MT Cell Viability Assay in HEK293 cells - 0 hour (AID 1224880); also: nearly all actives have a fitted effect of over 45% in size; also: potency is read from the fitted curve at half-maximal effect; as to activity change, negative = cytotoxicity: top concentration of the series differs between compounds
In short: (§4)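 Cells were seeded together with NanoLuc luciferase and a prosubstrate that viable cells reduce to a luciferase substrate. After a 5 h incubation at 37 C/5% CO2, compounds were added and luminescence was measured repeatedly during 40 h of treatment.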

[7] = A CellTox Green Cytotoxicity Assay to monitor cytotoxicity in HEK293 cells - 32 hour (AID 1224881); also: nearly all actives have a fitted effect of over 40% in size
In short: as §1

[8] = A CellTox Green Cytotoxicity Assay to monitor cytotoxicity in HepG2 cells - 0 hour (AID 1224882); also: nearly all actives have a fitted effect of over 35% in size
In short: as §2

[9] = A CellTox Green Cytotoxicity Assay to monitor cytotoxicity in HepG2 cells - 32 hour (AID 1224883); also: nearly all actives have a fitted effect of over 50% in size
In short: as §2

[10] = A CellTox Green Cytotoxicity Assay to monitor cytotoxicity in HEK293 cells - 8 hour (AID 1224884); also: nearly all actives have a fitted effect of over 35% in size
In short: as §1

[11] = qHTS RealTime-Glo MT Cell Viability Assay in HepG2 cells - 16 hour (AID 1224885); also: nearly all actives have a fitted effect of over 50% in size
In short: as §3

[12] = qHTS RealTime-Glo MT Cell Viability Assay in HEK293 cells - 8 hour (AID 1224887); also: nearly all actives have a fitted effect of over 50% in size; also: potency is read from the fitted curve at half-maximal effect; as to activity change, negative = cytotoxicity: top concentration of the series differs between compounds
In short: as §4

[13] = A CellTox Green Cytotoxicity Assay to monitor cytotoxicity in HEK293 cells - 16 hour (AID 1224888); also: nearly all actives have a fitted effect of over 35% in size
In short: as §1

[14] = qHTS RealTime-Glo MT Cell Viability Assay in HepG2 cells - 0 hour (AID 1224889); also: nearly all actives have a fitted effect of over 50% in size; also: potency is read from the fitted curve at half-maximal effect
In short: as §3

[15] = A CellTox Green Cytotoxicity Assay to monitor cytotoxicity in HepG2 cells - 8 hour (AID 1224890); also: nearly all actives have a fitted effect of over 45% in size
In short: as §2

[16] = qHTS assay to identify small molecule antagonists of the estrogen receptor alpha (ER-alpha) signaling pathway using the BG1 cell line in the presence of 0.1 nM 17-beta-estradiol - cell viability counter screen (AID 1259241); also: nearly all actives have a fitted effect of over 40% in size
In short: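 Cytotoxicity counter-screen: live-cell protease activity measured by fluorescence (30 min reagent step) in the same wells. Cells were VM7Luc4E2 with endogenous ER-alpha and ERE-driven luciferase, treated 22 hr at 37C alongside 0.1 nM 17beta-estradiol final.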

[17] = qHTS assay to identify small molecule antagonists of the androgen receptor (AR) signaling pathway using the MDA cell line in the presence of 0.5 nM R1881 - cell viability counter screen (AID 1259242); also: nearly all actives have a fitted effect of over 45% in size
In short: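 Counter screen for cytotoxicity run in the same wells as the AR antagonist reporter screen: MDA-kb2 cells were treated 16 hr with test compounds and 0.5 nM R1881, then live-cell protease activity was measured by fluorescence.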

[18] = A CellTox Green Cytotoxicity Assay to monitor cytotoxicity in HepG2 cells - 40 hour (AID 1224879); also: nearly all actives have a fitted effect of over 40% in size
In short: as §2

[19] = qHTS RealTime-Glo MT Cell Viability Assay in HEK293 cells - 40 hour (AID 1224874); conditions: RealTime-Glo luminescence; max response: active compounds read low; also: nearly all actives have a fitted effect of over 50% in size
In short: as §4

[20] = qHTS RealTime-Glo MT Cell Viability Assay in HEK293 cells - 24 hour (AID 1224886)
In short: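 HEK293 cells seeded with NanoLuc/prosubstrate reagent, rested 5 h at 37 C, then dosed and kept at 37 C up to 40 h. Nonlytic real-time luminescence from viable cells read at 0, 8, 16, 24, 32 and 40 h.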
% is scaled to controls: 0 for no effect and ±100 for the full control effect.

CC[N+](C)(CC)CCOC(=O)C1c2ccccc2Oc2ccccc21
inactive: outcome [1] | outcome [2] | outcome [3] | Potency [4] | outcome [5] | Potency [6] | outcome [7] | Potency [8] | Potency [9] | outcome [10] | outcome [11] | Potency [12] | outcome [13] | Potency [14] | outcome [15] | outcome [16] | outcome [17]

O=C1c2ccccc2C(=O)c2cc(O)ccc21
active: Potency [12] 55 µM
inactive: outcome [1] | outcome [2] | outcome [3] | Potency [4] | outcome [5] | Potency [18] | outcome [7] | Potency [8] | Potency [9] | outcome [10] | Potency [14] | outcome [15] | outcome [16] | outcome [17]

CC1(C)[C@@H]2CC[C@@]1(C)[C@H](O)C2
inactive: max response [19] 2.75% | outcome [2] | outcome [3] | Potency [4] | outcome [5] | Potency [18] | Potency [6] | outcome [7] | Potency [8] | Potency [9] | outcome [10] | outcome [11] | Potency [20] | Potency [12] | Potency [14] | outcome [15] | outcome [16] | outcome [17]

OCCCCCO
inactive: max response [19] 4.41% | outcome [2] | outcome [3] | Potency [4] | outcome [5] | Potency [18] | Potency [6] | outcome [7] | Potency [8] | Potency [9] | outcome [10] | outcome [11] | Potency [20] | Potency [12] | outcome [13] | Potency [14] | outcome [17]

COc1ccnc(CS(=O)c2nc3cc(OC(F)F)ccc3[nH]2)c1OC (stereo unspecified)
inactive: outcome [1] | outcome [2] | outcome [3] | Potency [4] | outcome [5] | Potency [18] | Potency [6] | outcome [7] | Potency [8] | Potency [9] | outcome [10] | outcome [11] | Potency [20] | Potency [12] | Potency [14] | outcome [15] | outcome [16] | outcome [17]

COCCOC[C@H](CC1(C(=O)NC2CCC(C(=O)O)CC2)CCCC1)C(=O)Oc1ccc2c(c1)CCC2 (stereo partly specified)
inactive: outcome [1] | outcome [2] | outcome [3] | Potency [4] | outcome [5] | Potency [18] | Potency [6] | outcome [7] | Potency [8] | Potency [9] | outcome [10] | Potency [12] | outcome [13] | Potency [14] | outcome [15] | outcome [17]

CCCCCC(=O)OCCc1ccccc1
inactive: outcome [1] | outcome [2] | outcome [3] | Potency [4] | outcome [5] | outcome [7] | Potency [8] | Potency [9] | outcome [10] | outcome [11] | Potency [20] | Potency [12] | outcome [13] | Potency [14] | outcome [15] | outcome [16] | outcome [17]

NC(=O)Cc1cccc2ccccc12
inactive: outcome [1] | outcome [2] | outcome [3] | Potency [4] | outcome [5] | Potency [18] | Potency [6] | outcome [7] | Potency [9] | outcome [10] | outcome [11] | Potency [20] | Potency [12] | outcome [13] | Potency [14] | outcome [15] | outcome [16] | outcome [17]

O=S(=O)(O)c1cccc2c(S(=O)(=O)O)cccc12
inactive: outcome [1] | outcome [3] | Potency [4] | outcome [5] | Potency [18] | Potency [6] | outcome [7] | Potency [8] | Potency [9] | outcome [10] | outcome [11] | Potency [12] | Potency [14] | outcome [15] | outcome [16] | outcome [17]

CC(C)(C)C(=O)Oc1ccc(S(=O)(=O)Nc2ccccc2C(=O)NCC(=O)O)cc1
inactive: outcome [1] | outcome [2] | outcome [3] | Potency [4] | outcome [5] | Potency [18] | outcome [7] | Potency [8] | Potency [9] | outcome [10] | outcome [11] | Potency [20] | Potency [12] | outcome [13] | Potency [14] | outcome [15] | outcome [16] | outcome [17]

CN1C(C)(C)CC(O)CC1(C)C
inactive: outcome [1] | outcome [2] | outcome [3] | Potency [4] | outcome [5] | Potency [18] | Potency [6] | outcome [7] | Potency [8] | Potency [9] | outcome [10] | outcome [11] | Potency [12] | outcome [13] | Potency [14] | outcome [15] | outcome [16] | outcome [17]

O=C1CCCCCCCCCCCCCCO1
inactive: outcome [1] | outcome [2] | outcome [3] | Potency [4] | outcome [5] | Potency [18] | Potency [6] | outcome [7] | Potency [8] | Potency [9] | outcome [10] | outcome [11] | Potency [20] | Potency [12] | Potency [14] | outcome [16] | outcome [17]

CCCC(=O)O[C@]1(C(=O)CC)CC[C@H]2[C@@H]3CCC4=CC(=O)CC[C@]4(C)[C@H]3[C@@H](O)C[C@@]21C
active: Potency [6] 12 µM | Potency [14] 1.69 µM
inactive: outcome [1] | outcome [2] | outcome [3] | Potency [4] | outcome [5] | Potency [18] | outcome [7] | Potency [8] | Potency [9] | outcome [10] | outcome [11] | Potency [12] | outcome [13] | outcome [15] | outcome [16] | outcome [17]

CCCCN1C=CN(C)C1
inactive: max response [19] 9.09% | activity change [2] -7.42% [at 15.8 µM] | cytotoxicity increase [3] -14.5% [at 15.8 µM] | activity change, negative = cytotoxic [4] -0.21% [at 15.8 µM] | cytotoxicity [5] -16.6% [at 15.8 µM] | cytotoxicity increase [18] -22.4% [at 15.8 µM] | activity change, negative = cytotoxicity [6] 0.0716% [at 15.8 µM] | cytotoxicity increase [7] -9.11% [at 15.8 µM] | cytotoxicity [8] -12.1% [at 15.8 µM] | cytotoxicity increase [9] -19.6% [at 15.8 µM] | cytotoxicity increase [10] -6.47% [at 15.8 µM] | activity change, negative = cytotoxic [11] 3.26% [at 15.8 µM] | activity change, negative = cytotoxicity [20] 9.28% [at 15.8 µM] | activity change, negative = cytotoxicity [12] 5.36% [at 15.8 µM] | activity change [13] -9.59% [at 15.8 µM] | activity change, negative = cytotoxicity [14] 0.175% [at 15.8 µM] | cytotoxicity increase [15] -8.5% [at 15.8 µM] | viability change, negative = cytotoxic [17] 0.923% [at 19 µM]
